Source: PubChem BioAssay

The molecules below were run against Alpha-bungarotoxin (Bungarus multicinctus) (UniProt P60615) (assay: compounds binding labelled alpha-BTX control protein – biochemical, small-molecule microarray, Alexa647 label, 635/667 nm fluorescence, artefact control for SMM control protein annotation, profiling panel (AID 1117)). Settings: alpha-BTX-A647 binding fluorescence, higher = more signal.
Chain of Alpha-bungarotoxin (Bungarus multicinctus) (P60615 whole entry, looked up): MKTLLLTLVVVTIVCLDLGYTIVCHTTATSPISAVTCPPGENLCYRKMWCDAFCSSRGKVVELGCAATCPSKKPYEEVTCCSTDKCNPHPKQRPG

First: C=C[C@@H](O)[C@H]1CC(c2ccccc2)=NO1
Second: C=CC[C@]1(C(=O)N(C)C)N=C(c2ccc(OCCCO)cc2)O[C@H]1c1ccccc1
The composite z-score of the first is lower: -0.0532 for the first, 1.25 for the second.

Going from `O=C(Nc1cc(Br)ccc1C(=O)NCc1cccc(O)c1)c1ccccc1` to `CC(C)N1C(=O)c2ccccc2[C@](C)(C(=O)O)[C@@H]1c1ccc(CO)cc1`, the composite z-score falls from 1.36 to 0.468.

First: COCC(=C=CC[C@@H](O)c1ccccc1OCCO)C[C@@H](O)COCc1ccccc1
Second: C=C(C)[C@@H]1CC=C(C(O)C2C=CC3C(=O)N(C4CCCCC4)C(=O)C3N2Nc2ccc(OC)cc2)CC1 (stereo partly specified)
The composite z-score of the first is lower: -0.18 for the first, 1.3 for the second.
